Reference: the supplement of paper PMC11732987, “Enantioselective OTUD7B fragment discovery through chemoproteomics screening and high-throughput optimisation” (Communications Chemistry, 2025)

How the values were obtained:
Assay in all cases: log2 ratio of Biotin-Ahx-Ub-VS probe labelling (fragment/DMSO); higher = less target engagement (more negative = stronger competition), active = hit call of the paper (q ≤ 0.05, log2 ratio ≤ -1)
Conditions in all cases: compound concentration: 200 uM; treatment time: 3 h
USP9X = USP9X (UniProt Q93008)
How it was run: (§1)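 Labelled DUBs from HEK293T lysate were NeutrAvidin-enriched, digested with LysC and trypsin, and run by diaPASEF LC-MS/MS. Before that, each 495 µg sample in Tris/CHAPS/IGEPAL buffer with protease inhibitors was treated in triplicate with fragment at 200 µM or vehicle for 3 h, then with Biotin-Ahx-Ub-VS at 0.5 µM final for 1 h. Values are average log2 ratios of fragment over vehicle by unpaired t-test, based on global-median-normalised Spectronaut label-free quantities from proteins with ≥2 unique peptides.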

UniProt O00487 = target: UniProt O00487
How it was run: as §1

UniProt O00507 = target: UniProt O00507
How it was run: as §1

UniProt P51784 = target: UniProt P51784
How it was run: as §1

UniProt Q5T2D3 = target: T1, UniProt Q5T2D3
T1 sequence (whole entry): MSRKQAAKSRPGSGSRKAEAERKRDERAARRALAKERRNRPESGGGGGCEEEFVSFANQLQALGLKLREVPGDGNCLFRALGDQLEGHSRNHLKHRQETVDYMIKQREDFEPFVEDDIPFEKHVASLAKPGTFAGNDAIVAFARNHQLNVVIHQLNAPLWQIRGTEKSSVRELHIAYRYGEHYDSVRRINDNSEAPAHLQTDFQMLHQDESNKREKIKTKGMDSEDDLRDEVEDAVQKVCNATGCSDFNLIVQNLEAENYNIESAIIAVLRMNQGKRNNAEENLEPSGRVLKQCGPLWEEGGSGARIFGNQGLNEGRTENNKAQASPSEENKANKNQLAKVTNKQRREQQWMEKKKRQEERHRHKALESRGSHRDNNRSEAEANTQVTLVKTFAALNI
How it was run: as §1

UniProt Q8TE49 = target: T2, UniProt Q8TE49
T2 sequence (whole entry): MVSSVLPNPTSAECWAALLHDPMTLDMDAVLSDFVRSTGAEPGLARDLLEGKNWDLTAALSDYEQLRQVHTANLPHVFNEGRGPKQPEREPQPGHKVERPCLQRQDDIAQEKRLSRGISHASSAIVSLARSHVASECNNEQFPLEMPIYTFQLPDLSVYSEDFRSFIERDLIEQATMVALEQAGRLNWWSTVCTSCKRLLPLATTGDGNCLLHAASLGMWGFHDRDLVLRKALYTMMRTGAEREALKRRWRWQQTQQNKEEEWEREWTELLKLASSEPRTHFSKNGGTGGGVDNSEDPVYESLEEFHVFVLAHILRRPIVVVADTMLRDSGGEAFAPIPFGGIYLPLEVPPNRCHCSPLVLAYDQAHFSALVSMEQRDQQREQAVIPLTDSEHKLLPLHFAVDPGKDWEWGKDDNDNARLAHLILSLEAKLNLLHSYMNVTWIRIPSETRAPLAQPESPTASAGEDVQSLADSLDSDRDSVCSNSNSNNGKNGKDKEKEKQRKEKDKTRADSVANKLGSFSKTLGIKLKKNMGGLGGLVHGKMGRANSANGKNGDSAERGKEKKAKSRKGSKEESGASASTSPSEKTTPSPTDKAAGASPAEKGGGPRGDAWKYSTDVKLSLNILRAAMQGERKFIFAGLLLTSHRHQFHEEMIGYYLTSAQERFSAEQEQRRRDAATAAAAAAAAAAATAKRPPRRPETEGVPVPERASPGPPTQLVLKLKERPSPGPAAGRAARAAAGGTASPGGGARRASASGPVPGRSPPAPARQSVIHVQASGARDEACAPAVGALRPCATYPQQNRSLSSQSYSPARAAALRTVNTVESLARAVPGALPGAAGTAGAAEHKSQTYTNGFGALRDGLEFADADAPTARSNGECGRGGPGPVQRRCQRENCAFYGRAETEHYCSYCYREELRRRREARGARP
How it was run: as §1

UniProt Q9P2H5 = target: T3, UniProt Q9P2H5
T3 sequence (whole entry): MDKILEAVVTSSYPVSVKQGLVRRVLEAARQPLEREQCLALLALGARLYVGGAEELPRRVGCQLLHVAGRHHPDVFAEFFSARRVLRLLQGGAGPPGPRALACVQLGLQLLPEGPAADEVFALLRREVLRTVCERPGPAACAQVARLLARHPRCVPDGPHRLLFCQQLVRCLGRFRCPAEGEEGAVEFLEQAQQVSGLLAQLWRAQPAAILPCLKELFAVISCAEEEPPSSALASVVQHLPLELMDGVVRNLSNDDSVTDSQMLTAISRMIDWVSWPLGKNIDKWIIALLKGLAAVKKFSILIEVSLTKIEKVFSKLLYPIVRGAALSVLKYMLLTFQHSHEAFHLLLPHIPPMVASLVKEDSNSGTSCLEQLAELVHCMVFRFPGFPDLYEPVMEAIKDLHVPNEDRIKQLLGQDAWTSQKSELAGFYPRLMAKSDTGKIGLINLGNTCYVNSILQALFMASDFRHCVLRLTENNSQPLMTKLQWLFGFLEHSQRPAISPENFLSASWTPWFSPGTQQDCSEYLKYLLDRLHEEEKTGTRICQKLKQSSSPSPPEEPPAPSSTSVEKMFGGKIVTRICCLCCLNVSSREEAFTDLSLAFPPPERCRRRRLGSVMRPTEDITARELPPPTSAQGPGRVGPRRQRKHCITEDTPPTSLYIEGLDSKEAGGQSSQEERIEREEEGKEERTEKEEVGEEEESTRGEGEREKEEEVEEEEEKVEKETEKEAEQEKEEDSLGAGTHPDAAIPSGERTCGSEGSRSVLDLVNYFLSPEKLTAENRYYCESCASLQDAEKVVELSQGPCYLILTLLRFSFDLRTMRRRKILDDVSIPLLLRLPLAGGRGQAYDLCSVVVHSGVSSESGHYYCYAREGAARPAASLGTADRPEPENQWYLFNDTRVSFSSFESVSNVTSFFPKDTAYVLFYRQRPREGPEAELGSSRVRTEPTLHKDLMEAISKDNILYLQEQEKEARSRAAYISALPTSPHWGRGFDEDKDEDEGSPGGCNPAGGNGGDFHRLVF
How it was run: as §1

UniProt Q9UGI0 = target: T4, UniProt Q9UGI0
T4 sequence (whole entry): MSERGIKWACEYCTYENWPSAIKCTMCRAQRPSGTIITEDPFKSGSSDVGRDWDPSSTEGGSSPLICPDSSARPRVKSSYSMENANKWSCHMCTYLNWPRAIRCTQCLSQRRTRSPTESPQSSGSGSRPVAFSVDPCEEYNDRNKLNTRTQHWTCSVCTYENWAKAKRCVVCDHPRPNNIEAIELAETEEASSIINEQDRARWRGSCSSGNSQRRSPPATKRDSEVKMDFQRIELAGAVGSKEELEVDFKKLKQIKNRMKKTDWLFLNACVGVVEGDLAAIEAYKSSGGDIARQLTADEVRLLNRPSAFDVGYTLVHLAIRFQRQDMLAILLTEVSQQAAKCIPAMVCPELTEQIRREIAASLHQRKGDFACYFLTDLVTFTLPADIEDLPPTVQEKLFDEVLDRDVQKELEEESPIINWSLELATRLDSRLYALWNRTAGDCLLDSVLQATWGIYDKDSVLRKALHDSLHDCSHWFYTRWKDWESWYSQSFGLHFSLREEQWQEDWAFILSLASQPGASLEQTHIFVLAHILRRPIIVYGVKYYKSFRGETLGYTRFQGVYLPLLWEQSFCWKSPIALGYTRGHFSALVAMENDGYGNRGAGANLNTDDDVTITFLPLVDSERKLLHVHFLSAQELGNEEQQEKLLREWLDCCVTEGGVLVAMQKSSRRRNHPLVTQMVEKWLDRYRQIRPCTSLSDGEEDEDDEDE
How it was run: as §1

YOD1 = target: T5, YOD1 (UniProt Q5VVQ6)
T5 sequence (whole entry): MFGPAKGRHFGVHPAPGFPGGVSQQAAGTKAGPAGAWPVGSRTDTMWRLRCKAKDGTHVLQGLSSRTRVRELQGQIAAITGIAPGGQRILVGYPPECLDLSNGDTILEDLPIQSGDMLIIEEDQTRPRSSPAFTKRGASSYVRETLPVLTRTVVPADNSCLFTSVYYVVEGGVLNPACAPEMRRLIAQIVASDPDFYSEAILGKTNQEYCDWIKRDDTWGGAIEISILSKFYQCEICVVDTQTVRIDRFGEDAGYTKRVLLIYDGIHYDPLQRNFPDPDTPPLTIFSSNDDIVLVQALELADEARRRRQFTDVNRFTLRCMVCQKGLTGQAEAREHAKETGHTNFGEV
How it was run: as §1

Measured: log2 ratio of Biotin-Ahx-Ub-VS probe labelling

Sequence of UniProt O00507 (O00507 whole entry): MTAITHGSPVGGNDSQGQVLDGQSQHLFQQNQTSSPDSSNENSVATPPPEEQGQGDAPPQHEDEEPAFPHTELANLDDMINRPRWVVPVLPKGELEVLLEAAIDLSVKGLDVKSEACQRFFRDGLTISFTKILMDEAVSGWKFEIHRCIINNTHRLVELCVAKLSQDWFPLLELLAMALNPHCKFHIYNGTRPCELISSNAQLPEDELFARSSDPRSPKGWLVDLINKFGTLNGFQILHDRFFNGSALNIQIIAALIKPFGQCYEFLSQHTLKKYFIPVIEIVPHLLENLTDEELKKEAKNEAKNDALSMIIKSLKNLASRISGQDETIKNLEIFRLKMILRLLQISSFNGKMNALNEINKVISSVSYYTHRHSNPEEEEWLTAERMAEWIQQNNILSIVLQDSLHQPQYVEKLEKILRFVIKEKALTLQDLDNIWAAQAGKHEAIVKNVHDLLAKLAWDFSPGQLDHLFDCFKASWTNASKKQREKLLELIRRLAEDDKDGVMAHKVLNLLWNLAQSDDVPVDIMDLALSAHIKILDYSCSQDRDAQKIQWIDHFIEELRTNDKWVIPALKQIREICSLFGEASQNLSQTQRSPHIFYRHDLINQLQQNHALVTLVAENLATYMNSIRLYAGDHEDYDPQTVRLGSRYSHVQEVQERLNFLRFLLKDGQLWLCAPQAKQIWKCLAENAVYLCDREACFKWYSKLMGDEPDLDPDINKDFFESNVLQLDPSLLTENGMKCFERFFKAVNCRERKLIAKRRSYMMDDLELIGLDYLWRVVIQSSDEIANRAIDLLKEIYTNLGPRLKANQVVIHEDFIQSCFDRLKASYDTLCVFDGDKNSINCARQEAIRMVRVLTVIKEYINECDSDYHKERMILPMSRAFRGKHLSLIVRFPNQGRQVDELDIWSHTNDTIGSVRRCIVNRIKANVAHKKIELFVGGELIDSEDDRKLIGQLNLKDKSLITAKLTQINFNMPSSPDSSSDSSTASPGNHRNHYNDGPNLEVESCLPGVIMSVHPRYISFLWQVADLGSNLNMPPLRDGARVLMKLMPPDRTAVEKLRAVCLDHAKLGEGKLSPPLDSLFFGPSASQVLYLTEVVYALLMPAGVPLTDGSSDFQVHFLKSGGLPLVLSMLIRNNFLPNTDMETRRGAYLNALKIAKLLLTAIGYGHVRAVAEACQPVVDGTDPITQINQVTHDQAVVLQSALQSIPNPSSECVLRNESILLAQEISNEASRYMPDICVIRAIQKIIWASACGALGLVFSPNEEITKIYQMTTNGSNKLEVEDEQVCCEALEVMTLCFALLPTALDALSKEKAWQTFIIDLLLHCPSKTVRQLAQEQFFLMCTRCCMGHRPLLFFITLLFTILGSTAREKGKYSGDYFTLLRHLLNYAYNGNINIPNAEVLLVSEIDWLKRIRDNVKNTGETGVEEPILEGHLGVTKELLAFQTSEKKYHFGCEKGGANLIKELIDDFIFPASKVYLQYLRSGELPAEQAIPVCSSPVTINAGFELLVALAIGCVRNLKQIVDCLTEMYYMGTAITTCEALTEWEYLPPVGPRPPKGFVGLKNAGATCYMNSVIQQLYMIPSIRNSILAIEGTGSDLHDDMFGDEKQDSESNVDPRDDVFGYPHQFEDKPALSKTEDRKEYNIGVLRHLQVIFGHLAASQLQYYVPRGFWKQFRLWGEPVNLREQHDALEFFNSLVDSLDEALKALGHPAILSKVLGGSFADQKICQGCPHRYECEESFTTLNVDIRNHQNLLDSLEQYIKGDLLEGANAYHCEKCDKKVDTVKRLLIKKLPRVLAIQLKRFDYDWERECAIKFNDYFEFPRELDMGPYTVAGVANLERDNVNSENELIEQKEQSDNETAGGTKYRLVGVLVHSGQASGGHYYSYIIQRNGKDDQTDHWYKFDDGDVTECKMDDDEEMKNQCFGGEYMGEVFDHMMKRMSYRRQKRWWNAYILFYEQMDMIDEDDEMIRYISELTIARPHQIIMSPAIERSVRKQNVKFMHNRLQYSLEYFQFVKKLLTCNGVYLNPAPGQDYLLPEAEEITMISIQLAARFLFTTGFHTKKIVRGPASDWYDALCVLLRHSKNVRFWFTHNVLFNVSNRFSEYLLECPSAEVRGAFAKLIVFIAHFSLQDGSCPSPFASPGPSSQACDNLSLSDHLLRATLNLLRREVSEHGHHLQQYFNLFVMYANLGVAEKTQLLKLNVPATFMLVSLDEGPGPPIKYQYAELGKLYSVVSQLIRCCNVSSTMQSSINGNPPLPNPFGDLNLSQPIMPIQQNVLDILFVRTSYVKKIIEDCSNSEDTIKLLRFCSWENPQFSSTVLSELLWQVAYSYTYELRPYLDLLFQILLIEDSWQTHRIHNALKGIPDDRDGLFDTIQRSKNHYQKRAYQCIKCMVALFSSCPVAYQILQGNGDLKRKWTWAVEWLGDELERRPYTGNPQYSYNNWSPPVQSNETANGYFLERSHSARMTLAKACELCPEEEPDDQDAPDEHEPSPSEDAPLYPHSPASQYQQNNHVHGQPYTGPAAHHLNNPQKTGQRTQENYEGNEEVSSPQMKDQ
Sequence of USP9X (Q93008 whole entry, the tested form may be a part): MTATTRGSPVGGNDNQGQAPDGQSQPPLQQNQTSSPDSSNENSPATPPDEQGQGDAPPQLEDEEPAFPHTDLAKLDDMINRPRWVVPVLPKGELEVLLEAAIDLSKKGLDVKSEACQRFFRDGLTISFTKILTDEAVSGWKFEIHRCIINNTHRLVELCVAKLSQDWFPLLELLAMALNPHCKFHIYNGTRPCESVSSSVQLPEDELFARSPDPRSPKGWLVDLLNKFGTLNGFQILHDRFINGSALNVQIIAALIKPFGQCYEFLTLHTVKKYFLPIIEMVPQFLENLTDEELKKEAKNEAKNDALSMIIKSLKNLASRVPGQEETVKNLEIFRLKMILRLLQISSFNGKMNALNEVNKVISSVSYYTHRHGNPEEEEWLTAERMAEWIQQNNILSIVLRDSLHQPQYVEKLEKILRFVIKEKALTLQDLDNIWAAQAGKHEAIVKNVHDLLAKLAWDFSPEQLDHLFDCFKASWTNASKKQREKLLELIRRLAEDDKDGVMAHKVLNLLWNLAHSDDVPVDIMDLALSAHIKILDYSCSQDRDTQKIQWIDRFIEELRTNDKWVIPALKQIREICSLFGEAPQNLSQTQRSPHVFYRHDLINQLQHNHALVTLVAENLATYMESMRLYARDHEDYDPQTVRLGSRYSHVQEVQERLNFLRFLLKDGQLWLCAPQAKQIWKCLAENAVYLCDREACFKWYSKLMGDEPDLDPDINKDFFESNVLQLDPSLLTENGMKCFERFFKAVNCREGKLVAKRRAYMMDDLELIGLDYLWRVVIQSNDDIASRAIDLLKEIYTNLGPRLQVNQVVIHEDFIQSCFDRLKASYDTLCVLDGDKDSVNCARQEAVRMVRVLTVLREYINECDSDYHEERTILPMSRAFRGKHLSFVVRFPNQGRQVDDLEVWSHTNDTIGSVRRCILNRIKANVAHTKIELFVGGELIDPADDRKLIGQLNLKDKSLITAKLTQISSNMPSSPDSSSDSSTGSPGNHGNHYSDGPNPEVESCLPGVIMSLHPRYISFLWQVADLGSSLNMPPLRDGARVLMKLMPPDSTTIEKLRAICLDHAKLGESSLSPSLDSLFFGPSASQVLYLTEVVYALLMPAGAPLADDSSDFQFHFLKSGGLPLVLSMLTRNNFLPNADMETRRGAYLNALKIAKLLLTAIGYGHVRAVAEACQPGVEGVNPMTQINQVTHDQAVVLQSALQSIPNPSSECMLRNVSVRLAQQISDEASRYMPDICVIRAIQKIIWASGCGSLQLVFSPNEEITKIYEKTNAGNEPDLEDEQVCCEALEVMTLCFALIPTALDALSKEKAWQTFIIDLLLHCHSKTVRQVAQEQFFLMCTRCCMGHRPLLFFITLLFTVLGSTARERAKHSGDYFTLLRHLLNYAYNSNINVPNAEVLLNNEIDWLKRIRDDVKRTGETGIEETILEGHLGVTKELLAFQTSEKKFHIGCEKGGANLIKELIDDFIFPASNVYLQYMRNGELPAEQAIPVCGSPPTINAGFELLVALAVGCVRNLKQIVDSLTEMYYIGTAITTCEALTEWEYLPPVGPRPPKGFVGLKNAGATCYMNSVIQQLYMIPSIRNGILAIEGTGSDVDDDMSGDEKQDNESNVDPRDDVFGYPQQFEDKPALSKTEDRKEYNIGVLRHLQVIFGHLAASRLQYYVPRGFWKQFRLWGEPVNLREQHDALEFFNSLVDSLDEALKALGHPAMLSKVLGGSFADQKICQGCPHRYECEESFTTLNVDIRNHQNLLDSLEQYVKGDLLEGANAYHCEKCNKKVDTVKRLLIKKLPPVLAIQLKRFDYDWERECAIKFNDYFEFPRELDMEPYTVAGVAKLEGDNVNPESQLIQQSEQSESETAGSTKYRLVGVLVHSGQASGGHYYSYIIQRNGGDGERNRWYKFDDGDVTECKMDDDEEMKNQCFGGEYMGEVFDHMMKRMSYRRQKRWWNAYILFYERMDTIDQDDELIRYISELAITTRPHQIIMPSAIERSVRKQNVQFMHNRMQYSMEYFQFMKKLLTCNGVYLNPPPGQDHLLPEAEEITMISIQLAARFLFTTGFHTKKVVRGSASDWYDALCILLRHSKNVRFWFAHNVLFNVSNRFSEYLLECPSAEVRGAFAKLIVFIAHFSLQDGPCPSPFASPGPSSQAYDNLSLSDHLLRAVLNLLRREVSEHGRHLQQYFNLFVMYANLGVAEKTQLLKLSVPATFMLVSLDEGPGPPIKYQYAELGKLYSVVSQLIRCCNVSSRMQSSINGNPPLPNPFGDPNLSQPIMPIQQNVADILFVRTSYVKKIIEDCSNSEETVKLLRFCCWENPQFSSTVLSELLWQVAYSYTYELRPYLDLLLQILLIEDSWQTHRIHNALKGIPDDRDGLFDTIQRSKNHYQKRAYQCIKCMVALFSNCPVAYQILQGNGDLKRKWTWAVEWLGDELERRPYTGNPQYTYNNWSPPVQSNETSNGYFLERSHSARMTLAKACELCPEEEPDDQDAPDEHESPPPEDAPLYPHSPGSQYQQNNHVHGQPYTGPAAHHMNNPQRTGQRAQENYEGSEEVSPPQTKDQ

Cc1noc(N2CCN(C(=O)CCl)CC2)n1.Cl
inactive: USP9X -0.318 | UniProt O00487 0.0199 | UniProt O00507 0.416 | UniProt P51784 0.139 | UniProt Q5T2D3 -0.466 | UniProt Q8TE49 -0.674 | UniProt Q9P2H5 -0.642 | UniProt Q9UGI0 -0.369 | YOD1 0.313
